Experimental data reported in PubChem BioAssay AID1347426 (Functional Genomics Laboratory (NCATS/FGL), 2020).
Screen size: about 31,000 sequences; about 1,400 (4.5%) were called active. Shown is part of a subset that was picked to be rich in actives. A number with no mark means an inactive call.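 How the source made its calls: active means median seed-adjusted z-score above 1 or below -1; inactive means the rest.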

Test: Novel Modifiers of Survival Motor Neuron (SMN) Protein: Gene Identification via Genome-wide siRNA Screen;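 further: luminescence tracks full-length SMN protein made from the SMN2 reporter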
Conditions: HEK293T SMN2-luciferase reporter, siRNA knockdown, 72 h; actives lie on both sides
Procedure, shortened: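 Steps: spot 1 pmol siRNA, add Lipofectamine RNAiMax in serum-free DMEM, seed HEK293T SMN2–luciferase reporter cells; incubate 72 h at 37 °C; add ONE-Glo; normalize luminescence to control siRNA, log10, MAD. Candidates: |MAD| > 1.0.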

| Sequence | median seed-adjusted z-score |
| --- | --- |
| GUAUAGGGCCUGUAAGUUUTT against LANCL1 | 0 |
| GAGUCUGCGUUAUCGACAATT against TPR | -1.03 (active) |
| GGGAGGAUUUGAUCGGACATT against SPEN | -1.69 (active) |
| GAAUUGACAAUCUCAUAGATT against MCCC2 | -0.0566 |
| GCAGCGACCUUUCAGAACATT against SALL1 | -0.526 |
| CCUUCUCAACAUAGGAUAATT against ZNF257 | 0.306 |
| CAUUCUAUGGGAUACCCUATT against SYT4 | -0.354 |
| CCCUCUAACUGCUCGGAUATT against DNASE2 | -1.23 (active) |
| CAUGGGCUCUAUUACGCUUTT against SPEN | -1.69 (active) |
| CAGCGAUGCUACGACAAUATT against PHF17 | 1.01 (active) |
| GGCUAAGAAUGACCAUUAUTT against NPR2 | 0.0712 |
| GCACGACGACAAUAUCAUUTT against PEX3 | 0.142 |
| GGGUUCACCUCAGAGAGCATT against DPF3 | 0.242 |
| GGACAUGUUCUACUCUUCATT against LRP5 | -1 (active) |
| CAGUCGUCAUAAUACUGCATT against SMC4 | 0.646 |
| GCUUAUAUGUUACCAUGGATT against COG4 | -0.508 |
| GCUUCUCACGAGAUUGAAATT against SCARA3 | -0.05 |
| CUCCCUCACCAAAACAAAATT against DUSP26 | 0.204 |
| GCCGGCCUGUGAAAUAUGATT against MAP3K3 | -0.182 |
| CCAGUUUCAUUAUACAUCATT against ZNF211 | -0.173 |
| GUCCUAUCACCGUAUCUUATT against SF3B4 | -2.56 (active) |
| GCCCGUCUGCAGUACCUAATT against ADAP2 | -1.1 (active) |
| GCAUGACGACUGAACUGAUTT against MDH1B | -1.13 (active) |

| Sequence | median seed-adjusted z-score |
| --- | --- |
| GCCUCAUGUAAAACCCUAUTT against MYLK | 0.0226 |
| CCACGAAGAAUGGAUUGAATT against TRIO | 0.42 |
| GGUUGACUCAGAUACUACATT against CENPE | 0.298 |
| CUCCAGAUAUAGACCUCAATT against TRIM22 | 0.363 |
| ACAUCGUAGUGGGACGAAUTT against EXOSC2 | -0.0798 |
| CUCCUGUACUCUUCAGAGATT against PTOV1 | 0.115 |
| GCCCAACAGUCAUUCAACATT against CHMP5 | 0 |
| CAGUCACUGCACUACAGAATT against ATF7 | 0.903 |
| GCCUCCCAGAUGAUCGUCATT against SLC6A13 | 0.267 |
| GAAGGGAAAUGAGUACCGATT against TRIM68 | -0.628 |
| CACCAGAUCUACCAGUUCATT against ADM | 0.65 |
| GGUCAACAAUGCUUAUGCATT against DHRS1 | 0 |
| CCAUUACAGAGGGAGUUCATT against NRBP1 | -1.13 (active) |
| GAUAUUGAGCGGUUACAAATT against ATP7B | 0.0947 |
| CUGUCAAUGUUAUUACUCUTT against TSG101 | 1.48 (active) |
| ACGACUGCCUGGUCUUAAATT against ADAP2 | -1.1 (active) |
| GGAUAGUAUGAAUGAUCAATT against SRP54 | 0.203 |
| GCUAACUACCAAGUCCUAATT against SLC8A1 | 0.221 |
| CCACCUUUGCAACGCGGAATT against TPSD1 | 0.0848 |
| GGACUUAACGGUAUCCAAATT against PCDHB10 | -0.09 |
| GAUCAAAUAUGACUUCCUATT against GPR103 | 0 |
| UGCACAUCAAGUAUCCUAATT against SLC30A10 | 0.523 |
| GAACCACUAUGAUCAUUGATT against DPYSL2 | -0.569 |

| Sequence | median seed-adjusted z-score |
| --- | --- |
| CAUCCGUUCCAUACAUGUATT against AEBP2 | -0.212 |
| GAGAGCAACUUAAAGACGATT against ST18 | 0.0762 |
| AGAAGAUCCGAAAGAAAUATT against GABARAP | 0.418 |
| AGAUGAGGAGUGUCGUCAATT against KLK13 | 0.452 |
| GAACUUCACAAGUUCCUCATT against RAB31 | 0.41 |
| GGUGGUAUCUGUUUCCGUATT against PCAF | -0.00665 |
| CCAGAAUGCCCAUAUCACATT against RS1 | -0.684 |
| GGUCAAUACACCUAAGAAATT against PRDX1 | 0.288 |
| GGCUUAAUGUGGUGAUGUUTT against COL7A1 | 1.08 (active) |
| UCAGCUUCAGCUUAACUGATT against TUBA1B | 0.0888 |
| GAAAGUUCAAGUACAGUGATT against CYP2E1 | 0.81 |
| CUCAAUCCAUAGUAAGUAUTT against ZNF678 | 0.172 |
| AGACUGAACUCCGAACAGATT against SSH3 | -0.0772 |
| CAGCUUACAAUACAUCAAATT against ZNF7 | 0 |
| CGUCAAAUUUUUGCACAAATT against GPR176 | 0.0782 |
| CAGGCUUUGUUAGACGUAATT against ZNF157 | 0.137 |
| GAAGAGUGGUACUACCAGATT against BACE2 | 0.0853 |
| CAUAUGAUCCAGACAAGAATT against ZNF425 | 0.0841 |
| GGACUUCUUUUGUCAUGCATT against BCKDHB | 0.366 |
| GAAGCUACAGAAUCUGGAATT against ARFGAP2 | 0.0672 |
| CCAUGCUGUCUAUAGCCUATT against TRPC5 | -1.14 (active) |
| GGCACAUGGUUAACCUGGATT against GPX4 | -1.18 (active) |
| GGACUUUGAGGAAACGGAATT against BRD8 | -0.133 |
